# Results taken from the supplement of paper PMC6555819.
# Experiments:
# Assay in all cases: PBM binding z-score (relative to random genomic background probes); higher = stronger binding; sequences stand for … in GC…GCGATTGACAGCGTAGAATGAAGG
# [1] = system: RARb homodimer (NR concentration 270 nM)
# Method in brief: (§1)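 For binding z-scores, the reference was random background probes on custom Agilent 4×180K protein-binding microarrays. These arrays were incubated 1 h with ligand-free nuclear receptor dimers in PBS pH 7.4, 2% milk, 0.02% Triton X-100, 1 mM DTT, 0.2 mg/mL BSA and 0.4 mg/ml salmon testes DNA. Fluorescence was scanned after antibody detection of each partner (one per run) and regression-normalized.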
# [2] = system: RARg:RXRa (NR concentration 270 nM, RXRa partner concentration 90 nM)
# Method in brief: as §1
# [3] = system: RARg homodimer (NR concentration 270 nM)
# Method in brief: as §1
# [4] = system: RXRa DBDmut IVT, anti-RXR (DBD mutation: RXRa K156A/R161A, NR concentration 90 nM)
# Method in brief: as §1
# [5] = system: RXRa homodimer (NR concentration 180 nM)
# Method in brief: as §1
# [6] = system: THRa:RXRa (NR concentration 90 nM, RXRa partner concentration 90 nM)
# Method in brief: as §1
# [7] = system: THRa homodimer (NR concentration 90 nM)
# Method in brief: as §1
# [8] = system: VDR homodimer (NR concentration 270 nM)
# Method in brief: as §1
Sequence,PBM binding z-score [1],PBM binding z-score [2],PBM binding z-score [3],PBM binding z-score [4],PBM binding z-score [5],PBM binding z-score [6],PBM binding z-score [7],PBM binding z-score [8]
CGTCCAAGGTCACTGCTAGGTCAGTGAAAGCATT,4.78,7.45,7.04,3.66,5.2,4.48,3.39,3
TTACCAAGGTGAAAAGTCGTTGATGCACGCCTTG,0.298,0.676,0.264,-0.185,1.15,1.37,0.0466,-0.327
ACTATTAGTTGACTTAGGGCAACCCATACGACGC,1.13,0.747,1.04,0.729,0.631,1.55,0.725,0.642
CCTAGCAGGCCAATCTGGGTCACTCTAGGCTTGA,2.09,0.781,1.14,0.254,0.361,3.2,0.202,-0.375
AGAACGAGGGCCATGAGTTGATAGCACGGGTGGC,0.111,0.395,0.308,-0.019,0.448,-0.138,-0.79,0.371
AGAATGAGGTAAAGATCAGGGAAACAGAATACAT,0.102,0.258,0.491,-0.375,0.406,1.79,0.604,-0.343
TCTCGTTGGTCAAAGGTCACACACTCGAAATGCG,5.23,7.05,6.09,1.99,8.17,4.2,2.63,2.94
CTAGACAGGTGAGAAGGTAACTCAGCCTCGATTA,0.253,0.538,0.499,-0.295,0.228,0.0525,-0.0949,-0.377
TCTATTAGTTGATTAGGGCAAACGAAACAGCGGA,0.43,0.388,0.663,0.888,0.631,0.515,0.119,0.435
CCTTACGGGTCACGCGGTTATAGCACGACGAGCG,3.87,5.86,5.88,1.3,6.68,3.17,0.416,1.19
CCGAGTAGGTTATGGGTCATTCAGGCAACGGTGA,2.66,2.52,2.15,0.565,3.06,2.29,0.87,1.42
GCTAGCAGGCCATTTGGGTTACTCAATGACGGGC,-0.137,-0.0989,0.178,-0.102,0.0436,0.307,-0.64,-0.276
ACTAACGGGTCAACGAGGTTATAGCACGCGTATA,3.41,5.03,4.5,1.94,5.17,3.81,1.03,3.56
CTACCAAGGTGAACAATGTCGTTGATTACTATTC,1.24,0.711,0.812,0.62,0.563,2.04,1.01,0.118
GGAACGAGGGCGTTCGAGTTGATAGCATGGCGAT,-0.589,0.0515,0.202,2.26,-0.0265,2.16,-1.11,2.02
ATCGAAAGGTCGACGAGATGAGTATACACCGTTT,2.29,3.91,3.95,1.01,4.04,1.72,-0.43,0.403
ATCACTAGGTAACCAAGTTCAGTGAATGCCGAAC,1.26,0.732,0.632,0.466,0.53,1.32,0.313,2.41
CGTCAAAGTTCGAGGTAACGTAACAGAAAGCAGC,1.46,1.92,2.31,2.39,1.64,2.1,0.898,1.2
TTATATAGGTAAAAGGTGAAAGTCGGTGTGGTAA,1.62,2.08,0.991,0.197,2.87,1.77,0.486,0.445

Sequence,PBM binding z-score [1],PBM binding z-score [2],PBM binding z-score [3],PBM binding z-score [4],PBM binding z-score [5],PBM binding z-score [6],PBM binding z-score [7],PBM binding z-score [8]
GCATATAGGTAATACAAGGTGAAATTCCGATTGT,0.44,0.518,0.637,0.228,0.614,4.06,0.848,0.0965
AGAATGAGGTTATGCGTAGATCAGGGAAGAAAGT,0.687,1.51,1.09,1.23,1.99,2.24,0.599,0.644
CTCGAAAGGTCGGTTAAGGTGAGTATACGGATAA,2.84,2.94,3.26,0.811,2.41,4.88,2.1,0.781
CGAACTAGGTCATCCAGGACAGTGTATACATTGA,3.16,3.92,4.85,2.47,3.21,3.62,2.17,2.4
TCATATAGGTAAAAGGTGACAGTCGGTGTGGTAA,1.71,1.48,0.836,1.66,2.28,1.4,0.394,0.0898
CCTTACGGGTCACTGACAGGTTATAGGATTTGGA,3.52,5.89,4.77,1.67,5.17,2.96,0.251,1.28
CCTCCAAGGTCAGAGAGGTCAGTGAATGCCGAGT,5.51,6.2,6.87,3.18,5.37,4.36,2.59,4.62
TCATATAGGTAAATGCTAGGTGAAATTCCGATCT,0.107,0.506,0.4,1.46,0.811,1.29,0.404,-0.0885
ATCGCAAGGTCGAAGGTGAGTATACCCACCCGAA,1.17,2.67,2.23,0.978,2.93,2.12,-0.0109,0.489
TCTTGTAGCTCAAGCAGGTTAAGAAAGCCTGAGT,-0.116,-0.427,-0.42,0.0335,-0.207,0.103,-1.07,-0.763
CGTCAAAGTTCAAGATAACGTAACAGAAAGCAGC,3.44,5.28,6.09,4.52,4.34,1.72,-0.18,3.57
AGTCAAAGTTCATCTAGGGAACGTAAGATATGCT,3.82,5.57,6.19,4.67,4.53,2.92,-0.658,4.63
CGAACTAGGTCATTGACACGACAGTGAATAGTAA,2.5,3.57,4.22,2.37,2.52,2.53,0.751,1.15
GCGACTGGGGCATCAGCAGGTTAACATAACTTAA,1.03,1.09,0.785,-0.118,0.5,1.04,-0.291,-0.312
GCTGCTAGGTCAGGTTGGTCAGATAACGGGTACG,2.53,2.71,3.5,0.652,1.12,1.84,0.684,1.02
ATCGAAAGATCGAGGTGAGTATAGAGAAAGGGAA,-0.0948,0.227,0.358,-0.896,0.294,0.955,0.245,-0.151
CCTGCTAGATCAATGGTCAGCTAAAGCAGCTCGC,-0.343,-0.647,-0.492,0.00874,-0.596,-0.908,-1.01,-0.711
GCTTACGGGTCAAAGGTTATAGCTTGAATAGAAT,3.13,6.69,4.63,2.37,8.87,3.57,-0.0839,1.45
GCAGACATGTGAAACGCAGGTAACTCAGGGTGGC,-0.931,-0.194,-0.391,-0.691,-0.0899,0.4,-0.871,-1.27

Sequence,PBM binding z-score [1],PBM binding z-score [2],PBM binding z-score [3],PBM binding z-score [4],PBM binding z-score [5],PBM binding z-score [6],PBM binding z-score [7],PBM binding z-score [8]
TCATATAGGTAAAAGGTGGAAGTCGGTGTGGTAA,0.589,0.466,-0.0176,1.55,1.54,0.305,0.294,0.281
AGAACGAGGGCGCGCTGAGTTGATAGCAGAGTAG,-0.416,0.211,0.0624,0.991,0.444,0.45,-0.623,0.824
TCGAGTAGGTTAGACGGGGCATTCAGCCAACATA,0.538,0.307,0.0787,0.0493,0.305,0.812,-0.51,-0.0872
TAGCCTAGGTCTTTCAGGGGCCAGTATAGAAAGC,0.423,0.873,0.295,-0.58,-0.286,0.663,-0.603,-0.407
CGAACTAGGTCATTGAAAGGACAGTGAATAGTAA,3.34,6.37,4.98,2.17,2.84,3.16,0.878,0.863
AGTCAAAGTTCATCTAGGCAACGTAAGATATGCT,3.91,5.49,6.04,4.78,4.97,2.22,-0.142,4.64
CAAACTAGGTCACGAAAGGTCATAGTCGAATGAC,5.66,7.6,8.4,2.64,8.01,5.09,2.8,3.75
GGAACGAGGCCATTCGAGTTGATAGCATGGCGAT,-0.135,0.361,0.706,2.13,-0.125,2.23,-0.443,1.7
CTACCAAGGTGAACCAGGTCGTTGATTACTATTC,1.75,1.44,1.26,0.903,1.76,3.09,1.85,1.28
GGAACGAGGGCCAAGTTGATAGCATCTGTCGACG,-0.0615,0.0796,0.46,0.125,0.105,-0.432,-0.99,-0.364
TAGCCTAGGTCATGCGGGCCAGTACAGTGTCGGC,2.93,3.86,4.22,0.739,3.08,3.06,0.586,0.448
CCTGCTAGGTCAATGGTCAGATAAAGCAGCTCGC,2.54,3.8,4.61,1.55,2.45,2.12,0.626,0.232
TCTTGTAGATCAAGCAGGTGAAGAAAGCCTGAGT,-0.296,-0.262,-0.325,0.591,0.0351,-0.0555,-0.319,-0.154
CCTTGTTGGTCAAGGTCACACACGCTATAGGTAC,4.53,4.56,4.95,1.83,4.51,4.31,4.1,3.13
ATCTCTAGGAAAAGATAGTTCAGTGAATGCAAAT,0.679,0.447,0.556,0.143,0.0291,0.206,-0.344,0.566
ACTAGCAGGCCAAGGGTCTCTCAAGATTAGTCCG,-0.0592,-0.0301,0.272,-0.533,0.0173,-0.234,-0.93,-0.872
TCAGTCAGGTGAAGGTAACTCAGGTACGCAGTCG,0.729,0.735,0.793,0.667,0.742,2.32,1.34,-0.131
TCTATTAGTTAAAGGGCAACCGACGAGTCCGTTT,2.17,1.22,1.42,1.7,1.28,0.666,-0.0439,1.77
TCTTGTAGATCTAAGGTTAAGAAAGCCGAAGCCT,0.513,0.36,0.019,1.06,1.21,2.16,1.26,-0.0148
